High-throughput results deposited in PubChem by several laboratories.
Rows were chosen to be rich in hits. Some 0.44% of all compounds tested hit in one or more screens of this group.
YopH PTP inh: blocks Yersinia enterocolitica YopH tyrosine phosphatase; fluorescence Ex485/Em525; inhibition, % (test concentration not listed); hit rate 0.16% among 140,000; in the data active = inhibition above about 50%
RmlC RmlD mix: inhibitors of RmlC and RmlD coupled enzymes; inhibition, % at 5.5 µM; hit rate 0.39% among 110,000; RmlC/RmlD coupled enzyme inhibition, 384-well mixture HTS; in the data active = inhibition above about 30%, passing the limit was not always enough
Of the large screens only hits and unclear results are named; the others gave an inactive call.

CN1C[C@H](CNC(=O)OCc2ccccc2)C[C@@H]2c3cccc4c3c(cn4C)C[C@H]21	none
CCOc1ccccc1Nc1nnc(SCC(=O)Nc2cccc(S(=O)(=O)NC3=NCCCCC3)c2)s1	none (no result: RmlC RmlD mix)
COc1ccc(Cl)cc1N(C(=O)Nc1cccc(Cl)c1)C1=NCC(C)S1 (stereo unspecified)	none (no result: RmlC RmlD mix)
CCOc1ccc(Nc2oc(-c3ccco3)nc2C#N)cc1	none
COC(=O)N(NC(=O)C(O)(CCC(C)C)CCC(C)C)c1ccccc1	YopH PTP inh 70 (no result: RmlC RmlD mix)
Nn1c(SCC(=O)NC2CCCc3ccccc32)nnc1-c1ccc(Cl)cc1Cl (stereo unspecified)	none (no result: RmlC RmlD mix)
CCCCOC(=O)c1ccc(NC(=O)c2c(N)n(C)c(=O)[nH]c2=O)cc1	none (no result: YopH PTP inh)
CCOC(=O)CNC(=O)Cn1c(C)cc2ccccc2c1=O	none
C=CCn1c(=N)c(C(=O)NCCCOC)cc2c(=O)n3cccc(C)c3nc21	RmlC RmlD mix 50
CC1(C)CCC23CC[C@]4(C)C(OC2=O)(C3C1)[C@H]1O[C@H]1C1[C@@]2(C)CC[C@@H](O)C(C)(C)C2CC[C@]14C (stereo partly specified)	none (no result: YopH PTP inh)
Nc1ccc2nc(-c3ccccc3)[nH]c2c1	none
COC(=O)Oc1c(Br)c(=O)oc2ccccc12	RmlC RmlD mix 30
Cc1[nH]n(-c2ccccc2)c(=O)c1C(C[N+](=O)[O-])c1ccc(F)cc1 (stereo unspecified)	none (no result: RmlC RmlD mix)
CCCCCCN(C(=O)CCCCCN1C(=O)NC(c2ccc(-c3ccccc3)cc2)C(C(=O)OCc2ccccc2)=C1C)C(C(=O)NCCCC)c1ccc(O)cc1 (stereo unspecified)	none
COc1cccc(C(=O)NC(=S)Nc2nnn(C)n2)c1	none (no result: RmlC RmlD mix)
CCOC(=O)N1CCN(C(=O)Cn2c(C)cc3ccccc3c2=O)CC1	YopH PTP inh 55
COCCCn1c(=N)c(C(=O)NCC2CCCO2)cc2c(=O)n3ccccc3nc21 (stereo unspecified)	RmlC RmlD mix 69
CCOc1ccc2oc(-c3ccccc3)c(C(=O)O)c2c1	none
COC(=O)N(NC(=O)C(O)(c1ccccc1)c1ccccc1)c1ccccc1	none (no result: RmlC RmlD mix)
Cn1cc([N+](=O)[O-])c(C(=O)NCc2cc3cc(Cl)ccc3[nH]2)n1	none (no result: RmlC RmlD mix)
COc1cccc(OC)c1C(=O)Nc1ccccc1N1CCCC1	none
O=C1C(=O)c2cccc3cccc1c23	none (no result: RmlC RmlD mix)
CC(OC(=O)Cc1c(F)cccc1Cl)C(=O)NCCC1=CCCCC1 (stereo unspecified)	none (no result: RmlC RmlD mix)
COC(=O)/C(=N/Nc1ccccc1C)N1CCCc2ccccc21	none (no result: RmlC RmlD mix)
CC(=O)N1C(=O)/C(=C2\SC(=S)N(c3c(C)n(C)n(-c4ccccc4)c3=O)C2=O)c2ccccc21	YopH PTP inh 99 (no result: RmlC RmlD mix)
O=C1C(Nc2cccc(O)c2)=C(N2CCCCC2)C(=O)c2ccccc21	YopH PTP inh 81
CC(C)(C)C(=O)[C@@H]1[C@@H]2C(=O)N(C3CCCCC3)C(=O)[C@@H]2[C@H]2c3ccccc3C=CN12	none (no result: RmlC RmlD mix)
CC(=O)NC(CC(C)C)C(=O)NC(CO)C(=O)NC(CCC(=O)O)C(=O)NC(C)C(=O)NC(CC(C)C)C(N)=O (stereo unspecified)	none (no result: YopH PTP inh)
O=C(/C=C/c1ccc(O)cc1)c1ccc(NC2=C(N3CCCCC3)C(=O)c3ccccc3C2=O)cc1	YopH PTP inh 93
N#Cc1c(N)nc2c(c1-c1ccncc1)CCCCC2	none
Cc1[nH]n(-c2ccccc2)c(=O)c1C(C[N+](=O)[O-])c1ccc(Cl)cc1 (stereo unspecified)	YopH PTP inh 76 (no result: RmlC RmlD mix)
CNC(=O)c1ccc(-c2ccc(F)cc2)s1	none
CCN(CC)c1ccc(/C=N/Nc2ccc(C)cc2)c(O)c1	YopH PTP inh 83 (no result: RmlC RmlD mix)
O=C(Nc1nc(-c2ccc(Cl)cc2)cs1)NC1CCCCC1	none (no result: RmlC RmlD mix)
COCCCn1c(=O)/c(=C\c2ccccc2OC(F)F)s/c1=C(/C#N)C(=O)NC(C)C	none (no result: RmlC RmlD mix)
CCC(=O)NS(=O)(=O)c1ccc(-c2c(-c3ccccc3)noc2C)cc1	none (no result: YopH PTP inh)
Cc1ccc(NC2=C(N3CCCCC3)C(=O)c3ccccc3C2=O)cc1	YopH PTP inh 76
CCCCNC(=O)c1cc2c(=O)n3cccc(C)c3nc2n(Cc2ccccc2)c1=N	none
COc1ccccc1NC1=C(N2CCCCC2)C(=O)c2ccccc2C1=O	YopH PTP inh 90 (no result: RmlC RmlD mix)
COc1ccc(NC(=O)/C(=C/c2cccnc2)NC(=O)c2cccs2)cc1	YopH PTP inh 53 (no result: RmlC RmlD mix)
O=C(Cc1ccccc1)NN1C(=O)C2C(C1=O)C1C=CC2C12CC2 (stereo unspecified)	none (no result: RmlC RmlD mix)
CCOC(=O)c1cc2c(=O)n3ccccc3nc2n(Cc2ccccc2)c1=N	RmlC RmlD mix 31
O=C(/C(=C(\[O-])c1ccccc1)[n+]1ccc2ccccc2c1)c1ccccc1	YopH PTP inh 69 (no result: RmlC RmlD mix)
Cc1c(N2C(=O)/C(=C3/C(=O)N(C)c4ccccc43)SC2=S)c(=O)n(-c2ccccc2)n1C	none
CC[C@@H](CO)NC(=O)[C@@H]1C=C2c3cccc4c3c(cn4C)C[C@H]2N(C)C1	YopH PTP inh 64
CCOC(=O)c1c(NC(=O)c2nn(CC)cc2Br)c(C#N)nn1-c1ccccc1	YopH PTP inh 52
C=CCc1cccc2cc(C(=O)Nc3ccc(S(=O)(=O)Nc4nnc(CC)s4)cc3)c(=O)oc12	YopH PTP inh 75 (no result: RmlC RmlD mix)
O=C(Nc1ccc([N+](=O)[O-])cn1)C1CC2CCC1C2 (stereo unspecified)	none (no result: RmlC RmlD mix)
CCOCCCn1c(=NC(C)=O)c(C(=O)OCC)cc2c(=O)n3ccccc3nc21	RmlC RmlD mix 67
O=C(Nc1nccs1)[C@@H]1CC=C[C@@H]2CCN(Cc3ccccc3)C(=O)[C@@H]21	none (no result: YopH PTP inh)
COc1ccc(CNC(=O)C(c2ccco2)N(C(=O)c2csnn2)c2cccc(C)c2C)cc1 (stereo unspecified)	none
COC(=O)c1ccc2c(c1)C(C)(C)C(/C=C/c1ccc(O)cc1)=[N+]2C	none
CC(C)(C)[C@H]1C=C(C(=O)Nc2ccccc2)O[C@@H](OCCCCO)C1	none (no result: YopH PTP inh)
Cc1cc(NCCN2CCCCC2)n2c(nc3ccccc32)c1C#N	none (no result: RmlC RmlD mix)
O=C(N/N=C/c1ccc2cccc(OCc3ccccc3)c2n1)c1ccc(Br)cc1	none
Cc1[nH]n(-c2ccccc2)c(=O)c1Sc1ccc(Cl)cc1	none
COc1ccc(N2C(=O)[C@@H]3[C@H](C2=O)[C@H]2c4ccccc4C=CN2[C@@H]3C(C)=O)cc1	YopH PTP inh 61 (no result: RmlC RmlD mix)
COc1ccc(-c2cc3nc4n(c(=O)c3s2)CCC4)cc1	RmlC RmlD mix 50
O=C1C(=O)c2ccccc2-c2ccccc21	YopH PTP inh 100
Cc1ccc(S(=O)(=O)NC(=O)c2ccc(Br)o2)cc1	none
COCCCNC(=O)CCCC(=O)NCCCOC	YopH PTP inh 55
COc1ccc(CSc2nnc(Cc3sc(-c4ccccc4)nc3-c3ccccc3)o2)cc1	none
COc1cc(NC(=O)c2ccco2)c(OC)cc1NC(=O)c1cc(OC)c(OC)c(OC)c1	none
Cc1ccc(C(C[N+](=O)[O-])c2c(C)[nH]n(-c3ccccc3)c2=O)cc1 (stereo unspecified)	YopH PTP inh 83 (no result: RmlC RmlD mix)
N#C/C(=N\Nc1cccc2ccccc12)c1nnc2n1CCCCC2	none (no result: RmlC RmlD mix)
CC(=O)Nc1ccc(Nc2cc(C)nc3c(-c4ccccc4)cnn23)cc1	none (no result: RmlC RmlD mix)
CN(C)CCCNc1oc(-c2ccccc2)nc1C#N	none
CCOC(=O)c1sc2nc(N3CCCC3)c3c(c2c1N)CC(C)(C)OC3	RmlC RmlD mix 45
O=C(CSc1nc(-c2ccccc2)c(-c2ccccc2)[nH]1)NCCN1C(=O)CSC1=O	none
CNC(=O)c1cc2c(=O)n3cccc(C)c3nc2n(C(C)C)c1=N	RmlC RmlD mix 89
